# Experimental data from the supplement of paper PMC8728848.
# The full list was thinned out, with the strongest signals kept by preference.
# B1: Gal 3 (Homo sapiens), P17931 (protein)
# chain: MADNFSLHDALSGSGNPNPQGWPGAWGNQPAGAGGYPGASYPGAYPGQAPPGAYPGQAPPGAYHGAPGAYPGAPAPGVYPGPPSGPGAYPSSGQPSAPGAYPATGPYGAPAGPLIVPYNLPLPGGVVPRMLITILGTVKPNANRIQLDFQRGNDVAFHFNPRFNENNRRVIVCNTKLDNNWGREERQSVFPFESGKPFKIQVLVEPDHFKVAVNDAHLLQYNHRVKKLNEISKLGISGDIDLTSASYTMI
# Columns and labels:
# Test in all cases: glycan array binding signal (z-score within array); higher = stronger binding
# Conditions in all cases: glycan notation: IUPAC condensed, linker removed; mutation: A146Q
# Fuc(a1-2)Gal(b1-4)GlcNAc = target: Fuc(a1-2)Gal(b1-4)GlcNAc
# Procedure, shortened: (§1)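 Columns mapping to the same glycan were averaged after glycan names were converted to IUPAC-condensed notation. The data come from 3228 arrays in the Consortium for Functional Glycomics database, limited to those with an available protein sequence. Binding is reported as a within-array Z-score averaged across arrays of one protein sequence and across linkers.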
# [1] = target: Fuc(a1-2)[Gal(a1-3)]Gal(b1-3)GlcNAc
# Procedure, shortened: as §1
# [2] = target: Fuc(a1-2)[Gal(a1-3)]Gal(b1-3)GlcNAc(b1-2)Man(a1-3)[Fuc(a1-2)[Gal(a1-3)]Gal(b1-3)GlcNAc(b1-2)Man(a1-6)]Man(b1-4)GlcNAc(b1-4)GlcNAc
# Procedure, shortened: as §1
# [3] = target: Fuc(a1-2)[Gal(a1-3)]Gal(b1-4)Glc
# Procedure, shortened: as §1
# [4] = target: Fuc(a1-2)[Gal(a1-3)]Gal(b1-4)GlcNAc
# Procedure, shortened: as §1
# [5] = target: Fuc(a1-2)[Gal(a1-3)]Gal(b1-4)GlcNAc(b1-2)Man(a1-3)[Fuc(a1-2)[Gal(a1-3)]Gal(b1-4)GlcNAc(b1-2)Man(a1-6)]Man(b1-4)GlcNAc(b1-4)GlcNAc
# Procedure, shortened: as §1
# [6] = target: Fuc(a1-2)[GalNAc(a1-3)]Gal(b1-3)GalNAc(a1-3)[Fuc(a1-2)]Gal(b1-4)GlcNAc
# Procedure, shortened: as §1
# Fuc(a1-4)GlcNAc = target: Fuc(a1-4)GlcNAc
# Procedure, shortened: as §1
# Gal(a1-3)Gal(b1-3)GlcNAc = target: Gal(a1-3)Gal(b1-3)GlcNAc
# Procedure, shortened: as §1
# Gal(a1-6)Glc = target: Gal(a1-6)Glc
# Procedure, shortened: as §1
# [7] = target: Gal(b1-3)Gal(b1-4)GlcNAc(b1-2)Man(a1-3)[Gal(b1-3)Gal(b1-4)GlcNAc(b1-2)Man(a1-6)]Man(b1-4)GlcNAc(b1-4)GlcNAc
# Procedure, shortened: as §1
# Gal(b1-4)GlcNAc = target: Gal(b1-4)GlcNAc
# Procedure, shortened: as §1
# [8] = target: Gal(b1-4)GlcNAc(b1-2)Man(a1-3)Man(b1-4)GlcNAc(b1-4)GlcNAc
# Procedure, shortened: as §1
# [9] = target: Gal(b1-4)GlcNAc(b1-2)Man(a1-3)[Man(a1-6)]Man(b1-4)GlcNAc(b1-4)GlcNAc
# Procedure, shortened: as §1
# [10] = target: Gal(b1-4)GlcNAc(b1-3)Gal(b1-4)GlcNAc(b1-3)Gal(b1-4)GlcNAc
# Procedure, shortened: as §1
# [11] = target: Gal(b1-4)GlcNAc(b1-3)GalNAc
# Procedure, shortened: as §1
# [12] = target: Gal(b1-4)GlcNAc(b1-3)[GlcNAc(b1-6)]Gal(b1-4)GlcNAc
# Procedure, shortened: as §1
# Gal3S(b1-4)GlcNAc6S = target: Gal3S(b1-4)GlcNAc6S
# Procedure, shortened: as §1
# Gal6S(b1-4)GlcNAc6S = target: Gal6S(b1-4)GlcNAc6S
# Procedure, shortened: as §1
# [13] = target: GlcNAc(a1-4)Gal(b1-4)GlcNAc(b1-3)Gal(b1-4)GlcNAc(b1-3)Gal(b1-4)GlcNAc
# Procedure, shortened: as §1
# GlcNAc(b1-4)GlcNAc = target: GlcNAc(b1-4)GlcNAc
# Procedure, shortened: as §1
# [14] = target: Kdn(a2-3)Gal(b1-4)[Fuc(a1-3)]GlcNAc
# Procedure, shortened: as §1
# [15] = target: Man(a1-2)Man(a1-2)Man(a1-3)Man
# Procedure, shortened: as §1
# [16] = target: Man(a1-2)Man(a1-2)Man(a1-6)[Man(a1-3)]Man
# Procedure, shortened: as §1
# Man(a1-2)Man(a1-3)Man = target: Man(a1-2)Man(a1-3)Man
# Procedure, shortened: as §1
# [17] = target: Man(a1-2)Man(a1-3)[Man(a1-2)Man(a1-6)]Man(a1-6)[Man(a1-2)Man(a1-2)Man(a1-3)]Man(b1-4)GlcNAc(b1-4)GlcNAc
# Procedure, shortened: as §1
# [18] = target: Neu5Ac(a2-3)Gal(b1-3)[Fuc(a1-4)]GlcNAc(b1-3)Gal(b1-4)[Fuc(a1-3)]GlcNAc
# Procedure, shortened: as §1
# [19] = target: Neu5Ac(a2-3)Gal(b1-4)[Fuc(a1-3)]GlcNAc6S
# Procedure, shortened: as §1
# [20] = target: Neu5Ac(a2-6)Gal(b1-4)GlcNAc(b1-2)Man(a1-6)[Man(a1-3)]Man(b1-4)GlcNAc(b1-4)GlcNAc
# Procedure, shortened: as §1
# [21] = target: Neu5Ac(a2-6)Gal(b1-4)GlcNAc(b1-3)Gal(b1-4)GlcNAc(b1-3)Gal(b1-4)GlcNAc
# Procedure, shortened: as §1
binder,measurement,setting,value
B1,glycan array binding signal (z-score),Fuc(a1-2)Gal(b1-4)GlcNAc,0.166
same,glycan array binding signal (z-score),[1],3.36
same,glycan array binding signal (z-score),[2],9.93
same,glycan array binding signal (z-score),[3],2.81
same,glycan array binding signal (z-score),[4],3.94
same,glycan array binding signal (z-score),[5],10.3
same,glycan array binding signal (z-score),[6],-0.199
same,glycan array binding signal (z-score),Fuc(a1-4)GlcNAc,-0.12
same,glycan array binding signal (z-score),Gal(a1-3)Gal(b1-3)GlcNAc,-0.087
same,glycan array binding signal (z-score),Gal(a1-6)Glc,-0.188
same,glycan array binding signal (z-score),[7],10.2
same,glycan array binding signal (z-score),Gal(b1-4)GlcNAc,-0.196
same,glycan array binding signal (z-score),[8],-0.083
same,glycan array binding signal (z-score),[9],-0.181
same,glycan array binding signal (z-score),[10],3.5
same,glycan array binding signal (z-score),[11],-0.187
same,glycan array binding signal (z-score),[12],0.13
same,glycan array binding signal (z-score),Gal3S(b1-4)GlcNAc6S,0.851
same,glycan array binding signal (z-score),Gal6S(b1-4)GlcNAc6S,-0.192
same,glycan array binding signal (z-score),[13],2.23
same,glycan array binding signal (z-score),GlcNAc(b1-4)GlcNAc,-0.132
same,glycan array binding signal (z-score),[14],-0.201
same,glycan array binding signal (z-score),[15],-0.186
same,glycan array binding signal (z-score),[16],-0.177
same,glycan array binding signal (z-score),Man(a1-2)Man(a1-3)Man,-0.199
same,glycan array binding signal (z-score),[17],-0.15
same,glycan array binding signal (z-score),[18],-0.2
same,glycan array binding signal (z-score),[19],-0.188
same,glycan array binding signal (z-score),[20],-0.197
same,glycan array binding signal (z-score),[21],1.65
